Sampled rows, rich in hits. Any-hit rate of the full collection: about 2.2%.
APP 5UTR inh: inhibitors of APP translation via 5'UTR reporter, primary screen, APP 5'UTR luciferase, SH-SY5Y cells; SH-SY5Y APP 5'UTR-luciferase reporter, luminescence; inhibition, % at 2 µM; AID 1285, 2008; actives 0.82% (n = 190,000);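 active means inhibition above a set limit, derived from the sample mean plus 3 SD, cut at about 45% in these data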
aSyn 5UTR inh: MLPCN primary screen, SNCA 5' untranslated region; inhibition, % (tested at 7.5 µM); actives 0.82% (n = 300,000); alpha-synuclein 5'UTR reporter, inhibitor activity; AID 1813, 2009; in the data active means inhibition above about 60%;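 further: H4 neuroglioblastoma cells stably carrying SNCA 5'UTR luciferase fusion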
Ba/F3 V617F tox: reduced viability of JAK2V617F-dependent Ba/F3 cells, primary screen, JAK2V617F inhibitor project, cell-based, Ba/F3 EpoR-JAK2V617F, luminescence; ATP luminescence; actives 1.1% (n = 220,000); inhibition, % at 5.6 µM;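 active means inhibition above the campaign mean plus 3 SD over all tested compounds, cut at about 24% in these data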;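 further: cytokine-independent growth of Ba/F3 cells driven by EpoR plus mutant JAK2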
BaF3 tox: parental Ba/F3 cell viability inhibition, counter-screen for JAK2V617F inhibitor project, murine pro-B, CellTiter-Glo luminescence; AID 1486, 2009; CellTiter-Glo ATP luminescence; actives 1.1% (n = 220,000); inhibition, % at 5.6 µM;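 active means inhibition above a per-campaign cutoff, the mean inhibition of all tested compounds plus 3 SD, cut at about 27% in these data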
IEC-6 cytotox: cytotoxicity in IEC-6 intestinal epithelial cells, primary screen, cytotoxicity control for KLF5 inhibitor project, cell-based, luminescence. IEC-6 cytotoxicity, luminescence viability. inhibition, % at 5 µM. actives 0.78% (n = 290,000)
KLF5 inh: KLF5 expression inhibitors, primary screen, DLD-1 cells, luminescence; DLD-1 KLF5 promoter-luciferase reporter; inhibition, % at 5 µM; actives 0.23% (n = 290,000);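 active means inhibition above a per-plate limit of that plate's mean compound inhibition plus 3 SD, cut at about 60% in these data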;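 further: higher means less KLF5 promoter-driven luciferase light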
IEC-6 cytotox cf: cytotoxic compounds in IEC-6 epithelial cells, confirmation, cytotoxicity control, cell-based, luminescence; actives 63% (n = 1,900); shares compounds with IEC-6 cytotox; IEC-6 rat intestinal epithelial viability; inhibition, % at 5 µM
Numbers stand for hits; 0 = inactive; - = no result given. Unless noted, no stated cut-off is given here; in the data, active means inhibition above about 22%; inactive means the rest.

SMILES	APP 5UTR inh	aSyn 5UTR inh	Ba/F3 V617F tox	BaF3 tox	IEC-6 cytotox	KLF5 inh	IEC-6 cytotox cf
CC(CNC(=O)CN1C(=O)COc2ccc(S(=O)(=O)N3CCCCC3)cc21)c1ccccc1 (stereo unspecified)	-	0	-	-	0	0	-
Cc1cc(C)c(S(=O)(=O)NCC(c2ccco2)N2CCc3ccccc3C2)c(C)c1 (stereo unspecified)	-	0	-	-	-	-	-
COc1ccc(S(=O)(=O)Nc2ccccn2)cc1	-	0	-	-	0	0	-
N#Cc1cc(Sc2ccccn2)c(Sc2ccccn2)cc1C#N	0	0	0	0	0	0	-
CN1CCc2nc(NC(=O)COc3ccc4ccccc4c3)sc2C1	0	0	0	0	38	0	0
O=C1C(NS(=O)(=O)c2ccc(Br)cc2)=C(N2CCCCC2)C(=O)c2ccccc21	-	0	-	-	0	0	-
CCOc1ccc(C(=O)C(CCC(CN(C)C)C(=O)c2ccc(OCC)cc2)CN(C)C)cc1 (stereo unspecified)	92	0	101	40	29	0	27
O=C(O)c1ccc2nc(-c3ccco3)c(-c3ccco3)nc2c1	0	0	0	0	0	0	-
COc1cccc(NC(=O)C2C3C=CC(C3)C2C(=O)O)c1 (stereo unspecified)	-	0	-	-	0	0	-
CC(=O)c1ccc(NC(=S)Nc2cccc3ccccc23)cc1	-	0	-	-	63	0	0
O=C(CSc1cccc[n+]1[O-])CSc1cccc[n+]1[O-]	0	0	0	0	55	0	0
COc1ccccc1Oc1ccc(S(=O)(=O)N2CCOCC2)cc1S(=O)(=O)N1CCOCC1	0	0	0	0	0	0	-
Cc1ccc2c(CN(C)Cc3ccc(OC(F)F)cc3)cc(=O)oc2c1C	-	0	-	-	0	0	-
Cc1ccc2[nH]c3c(c2c1)CN(C(=O)CN1CCN(c2cccc(C)c2C)CC1)CC3	0	0	0	0	0	0	-
O=C(Nc1ccc(-c2nc3ccc(NC(=O)c4cccs4)cc3[nH]2)cc1)c1cccs1	0	122	98	102	53	0	43
Cc1cc(/C=N/Nc2nc(N3CCOCC3)nc(N3CCOCC3)n2)c(C)n1-c1ccccc1	0	0	0	0	0	0	-
COc1ccc(C)cc1NC(=O)C1CCN(S(=O)(=O)c2cccs2)CC1	-	0	-	-	0	0	-
Cc1ccc2nc(C)c(CN3CCN(c4ccc([N+](=O)[O-])cc4Cl)CC3)n2c1	-	0	-	-	26	0	47
COc1ccc(CNC(=O)CS(=O)CC(=O)O)cc1OC (stereo unspecified)	0	0	0	0	0	0	-
CCCCNc1cc(C)nc(NCc2ccccc2)n1	0	0	50	45	23	0	0
CCCc1cc(=O)n2[nH]cc(-c3ccc(Cl)cc3)c2n1	-	71	-	-	23	0	0
COc1ccc(/C=N/Nc2snc(SC)c2C#N)cc1OC	0	0	0	0	41.0	0	31.4
COc1cc(/C=C2\CC(C(C)(C)C)C/C(=C\c3cc(OC)c(OC)c(OC)c3)C2=O)cc(OC)c1OC (stereo unspecified)	-	80	-	-	0	0	-
O=C(NCc1ccccc1)c1c(Cl)nc(Cl)c(Cl)c1Cl	-	99	-	-	23	0	0
COc1cccc(NC(=O)Nc2nc(-c3ccc(OC)c(OC)c3)cs2)c1	-	0	-	-	24	0	0
SMILES	APP 5UTR inh	aSyn 5UTR inh	Ba/F3 V617F tox	BaF3 tox	IEC-6 cytotox	KLF5 inh	IEC-6 cytotox cf
CS(=O)(=O)N(CC(=O)N1CCCC1)Cc1ccc(Cl)c(Cl)c1	-	0	-	-	0	0	-
Cc1cccc(/C=C(\c2nc3ccccc3[nH]2)S(=O)(=O)c2ccccc2)c1	0	0	0	0	25	0	32
CC1(C)Cc2c(sc3ncnc(NNC(=S)NCc4ccccc4)c23)CO1	56	87	73	80	76	0	0
Cc1cc(NC(=O)CSc2nnc(-c3ccccc3)o2)no1	0	0	0	0	29	0	0
O=[N+]([O-])c1c(N2CCN(CCO)CC2)nc2ccccn12	-	0	0	0	0	0	-
CCOc1cc(C2NC(=O)NC(c3ccccc3)=C2C(=O)c2ccccc2)c(Br)cc1OCC(=O)O (stereo unspecified)	0	0	0	0	0	0	-
COc1cccc(C2(O)CCN(C(=O)C(C)C)CC2)c1	-	0	0	0	0	0	-
Cc1ccccc1OCC(=O)NNC(=O)Nc1ccc(Cl)cc1	0	0	0	0	67	0	29
O=C(NCC1CCCO1)c1ccc(-c2ccccc2Cl)o1 (stereo unspecified)	-	0	-	-	-	-	-
O=C1C2C3C=CC(C3)C2C(=O)N1CCCCCCN1C(=O)C2C3C=CC(C3)C2C1=O (stereo unspecified)	0	-	0	0	0	0	-
COc1ccc(S(=O)(=O)N2CCCOC2CNC(=O)C(=O)NCCc2ccco2)cc1C (stereo unspecified)	-	0	-	-	28.5	0	0
CC(C)COc1ccc(S(=O)(=O)n2cc(F)c(=O)[nH]c2=O)cc1	0	0	61	63	85	0	0
CCCCCCn1c(=O)[nH]c2c(c1=O)CCC2	-	0	0	0	0	0	-
CCOc1ccc(-c2[nH]ncc2-c2ccc(OC)c(OC)c2)c(O)c1	69.7	-	53.2	58.6	41.4	0	50.3
COc1cc(Nc2c3c(nc4ccccc24)CCC3)cc(OC)c1OC	-	0	-	-	84.6	0	58.4
CC(=O)c1ccc(N2CCN(C(=O)c3nn(C)c4c3CS(=O)(=O)c3ccccc3-4)CC2)cc1	-	0	-	-	0	0	-
CCOC(=O)c1[nH]c(C)c(/C(O)=C2\C(=O)C(=O)N(CCCN3CCOCC3)C2c2cccs2)c1C (stereo unspecified)	-	0	70	72	59	0	0
Cc1noc(C(=O)Nc2cccc(Cl)c2)c1Cl	-	0	-	-	0	0	-
Nc1nc(Cl)nc2c1ncn2[C@H]1C[C@H](O)[C@@H](CO)O1	76	84	101	95	90	0	68
